Experimental data as given in PubChem BioAssay (Tox21).
Results filed as inconclusive are left out. Activity calls are given as the source filed them. Unless noted, calls follow the shape of the dose curve; as a rule, active = well fitted curve in the direction sought with a large enough effect in the repeat runs; inconclusive = weak or mixed curves; inactive = no such curve, though single readings can be large; an effect the other way counts as inactive or inconclusive.

Assays:
[1] = qHTS assay to identify small molecule antagonists of the estrogen related receptor (ERR) signaling pathway from Tox21 library - cell viability counter screen (AID 1224834); also: nearly all actives have a fitted effect of over 30% in size
Outline: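 Compounds in DMSO were pinned onto ERR cells that had been incubated for 6 h, and the plates were held at 37 C for 17.5 h. CellTiter-Fluor reagent was then added and fluorescence was measured after 30 min.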

[2] = target: Luciferin 4-monooxygenase (Photinus pyralis) (UniProt P08659); experiment: qHTS assay to identify small molecule inhibitors of firefly luciferase (AID 1224835); also: nearly all actives have a fitted effect of over 25% in size; also: potency is read from the fitted curve at half-maximal effect
Chain of Luciferin 4-monooxygenase (Photinus pyralis) (P08659 whole entry, looked up): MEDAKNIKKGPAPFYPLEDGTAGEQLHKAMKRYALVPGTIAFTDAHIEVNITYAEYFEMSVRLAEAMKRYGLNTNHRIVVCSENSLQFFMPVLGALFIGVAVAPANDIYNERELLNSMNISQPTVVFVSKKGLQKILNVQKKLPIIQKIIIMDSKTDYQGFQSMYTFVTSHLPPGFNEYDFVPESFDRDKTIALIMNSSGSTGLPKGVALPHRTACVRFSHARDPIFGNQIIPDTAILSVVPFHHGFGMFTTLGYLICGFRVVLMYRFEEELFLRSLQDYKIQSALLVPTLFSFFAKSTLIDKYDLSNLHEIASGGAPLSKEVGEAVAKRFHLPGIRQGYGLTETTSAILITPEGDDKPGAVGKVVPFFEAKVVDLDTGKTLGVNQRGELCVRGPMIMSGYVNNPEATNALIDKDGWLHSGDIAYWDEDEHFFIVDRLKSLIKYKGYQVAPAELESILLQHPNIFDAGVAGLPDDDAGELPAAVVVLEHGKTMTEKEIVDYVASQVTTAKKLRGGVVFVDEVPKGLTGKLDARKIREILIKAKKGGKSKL
Outline: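 Quantitative HTS format; KM concentrations of both substrates. Purified P. pyralis FLuc activity quantified from luminescence images.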

[3] = qHTS assay to identify small molecule agonists of the constitutive androstane receptor (CAR) signaling pathway - cell viability counter screen (AID 1224836); also: series mostly up to about 92 µM; nearly all actives have a fitted effect of over 45% in size
Outline: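 Fluorescence from CellTiter-Fluor indicates live cells after 23 h exposure. The human hepatoma line expresses hCAR and a CYP2B6-2.2kb reporter. Incubation medium contains 0.75 uM PK11195 (final).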

[4] = qHTS assay to identify small molecule antagonists of the constitutive androstane receptor (CAR) signaling pathway - cell viability counter screen (AID 1224837); also: series mostly up to about 92 µM; nearly all actives have a fitted effect of over 45% in size
Outline: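 Cells are seeded, rested 4 hr at 37 C/5% CO2, dosed with compound (15-point series) and 50 nM CITCO, incubated a further 23 hr, and then CellTiter-Fluor reagent is added before fluorescence is read. The line is HepG2 with stable hCAR and CYP2B6-2.2kb.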

[5] = target: Nuclear receptor subfamily 1 group I member 3 (Homo sapiens) (UniProt Q14994); experiment: qHTS assay to identify small molecule antagonists of the constitutive androstane receptor (CAR) signaling pathway (AID 1224838);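 also: HepG2 cells stably expressing hCAR with CYP2B6 luciferase reporter stimulated by CITCO; nearly all actives have a fitted effect of over 40% in size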
Chain of Nuclear receptor subfamily 1 group I member 3 (Homo sapiens) (Q14994 whole entry, looked up): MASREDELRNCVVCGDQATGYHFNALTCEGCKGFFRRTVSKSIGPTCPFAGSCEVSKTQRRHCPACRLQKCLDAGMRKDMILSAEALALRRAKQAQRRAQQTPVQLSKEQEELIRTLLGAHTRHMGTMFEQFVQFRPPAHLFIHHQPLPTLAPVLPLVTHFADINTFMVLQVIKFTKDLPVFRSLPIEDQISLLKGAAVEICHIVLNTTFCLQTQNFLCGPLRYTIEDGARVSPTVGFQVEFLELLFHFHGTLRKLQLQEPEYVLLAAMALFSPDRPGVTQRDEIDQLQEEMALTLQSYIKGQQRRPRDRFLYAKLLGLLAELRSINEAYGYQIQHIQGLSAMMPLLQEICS
Outline: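 Luminescence from a CYP2B6-2.2kb promoter reporter in hCAR-expressing HepG2 cells reflects CAR signaling. Cells received compounds at 15 concentrations and 50 nM CITCO (final), then incubated 24 h at 37 C/5% CO2.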

[6] = target: Nuclear receptor subfamily 1 group I member 3 (Homo sapiens) (UniProt Q14994); experiment: qHTS assay to identify small molecule agonists of the constitutive androstane receptor (CAR) signaling pathway (AID 1224839); also: nearly all actives have a fitted effect of over 15% in size; also: potency is read from the fitted curve at half-maximal effect;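 as to activation: HepG2 cells stably carrying human CAR and a CYP2B6 luciferase reporter; series mostly up to about 92 µM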
Outline: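 Stable hCAR/CYP2B6-2.2kb HepG2 line in DMEM with 10% FBS; compounds (15 concentrations) and 0.75 uM PK11195 final, 24 h at 37 C/5% CO2, then ONE-Glo luminescence after 30 min.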

[7] = target: Thyrotropin receptor (Homo sapiens) (UniProt P16473); experiment: qHTS assay to identify small molecule agonists of the thyroid stimulating hormone receptor (TSHR) signaling pathway (AID 1224843; calls by dose curve; also: nearly all actives have a fitted effect of over 45% in size)
Chain of Thyrotropin receptor (Homo sapiens) (P16473 whole entry, looked up): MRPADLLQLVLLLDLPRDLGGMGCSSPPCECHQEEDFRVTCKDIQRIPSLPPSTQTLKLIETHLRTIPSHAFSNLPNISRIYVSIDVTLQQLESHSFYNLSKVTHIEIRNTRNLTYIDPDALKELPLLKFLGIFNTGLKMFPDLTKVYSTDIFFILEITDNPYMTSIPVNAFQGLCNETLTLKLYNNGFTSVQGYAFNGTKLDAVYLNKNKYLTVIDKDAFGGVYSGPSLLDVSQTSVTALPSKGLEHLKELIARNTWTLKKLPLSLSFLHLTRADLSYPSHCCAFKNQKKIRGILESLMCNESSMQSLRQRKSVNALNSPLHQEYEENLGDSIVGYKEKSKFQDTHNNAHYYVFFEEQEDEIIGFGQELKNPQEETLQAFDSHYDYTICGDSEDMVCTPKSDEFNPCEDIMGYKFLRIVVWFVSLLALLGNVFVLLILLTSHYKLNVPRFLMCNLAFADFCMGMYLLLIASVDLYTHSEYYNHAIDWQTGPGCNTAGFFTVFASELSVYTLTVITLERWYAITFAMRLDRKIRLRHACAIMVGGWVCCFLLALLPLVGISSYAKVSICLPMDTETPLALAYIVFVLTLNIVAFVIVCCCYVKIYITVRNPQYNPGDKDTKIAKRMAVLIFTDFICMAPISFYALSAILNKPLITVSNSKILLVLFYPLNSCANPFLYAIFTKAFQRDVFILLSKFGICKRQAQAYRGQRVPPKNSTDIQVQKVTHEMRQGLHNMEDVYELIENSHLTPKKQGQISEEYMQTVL
Outline: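 Using 15 concentrations per compound in triplicate, cAMP production was monitored in TSHR-HEK293 cells after 30 min compound incubation at RT; HTRF reagents followed, with fluorescence intensity recorded after 1 h.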

[8] = qHTS assay to identify small molecule agonists of the hypoxia (HIF-1) signaling pathway - cell viability counter screen (AID 1224844; calls by dose curve; also: nearly all actives have a fitted effect of over 50% in size)
Outline: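 Viability counter screen: HRE-bla ME-180 cells plated 5 hrs before compound addition, treated 17 hrs at 37C and 5% CO2, then CellTiter-Glo added after the FRET reporter read; luminescence after 30 min.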

[9] = qHTS assay to identify small molecule agonists of H2AX - cell viability counter screen (AID 1224847; calls by dose curve; also: top concentration of the series differs between compounds; nearly all actives have a fitted effect of over 30% in size)
Outline: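 Viability of CHO-K1 (wild type) cells after 3 hr compound exposure was measured by CellTiter-Glo luminescence.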

[10] = qHTS RealTime-Glo MT Cell Viability Assay in HepG2 cells - 24 hour (AID 1224867); also: nearly all actives have a fitted effect of over 50% in size
Outline: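 Luminescence read-out: viable HepG2 cells reduce a prosubstrate to a NanoLuc substrate, giving a signal proportional to live cell number. Reads taken at 0, 8, 16, 24, 32 and 40 h of compound exposure at 37 C.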

[11] = qHTS RealTime-Glo MT Cell Viability Assay in HEK293 cells - 32 hour (AID 1224868); also: top concentration of the series differs between compounds; nearly all actives have a fitted effect of over 50% in size
Outline: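 Nonlytic real-time viability readout: viable cells convert prosubstrate to NanoLuc substrate, giving luminescence proportional to live cell number. HEK293, 600 cells/well, compound added after 5 h, continuous culture at 37 C.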

[12] = A CellTox Green Cytotoxicity Assay to monitor cytotoxicity in HEK293 cells - 0 hour (AID 1224869); also: nearly all actives have a fitted effect of over 50% in size
Outline: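 Dead-cell fluorescence measured kinetically: asymmetric cyanine dye, HEK293, 600 cells/well, 5 h settle, 23 nL cpd/DMSO, 37 C, reads 0–40 h every 8 h.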

[13] = qHTS RealTime-Glo MT Cell Viability Assay in HepG2 cells - 40 hour (AID 1224870); also: nearly all actives have a fitted effect of over 50% in size
Outline: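 HepG2 cells mixed with RealTime-Glo MT reagents (NanoLuc plus cell-permeant prosubstrate) were seeded at 600 cells/well, incubated 5 h at 37 C/5% CO2, then pinned with compounds in DMSO; nonlytic luminescence tracked viability during 40 h treatment.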

[14] = qHTS assay to identify small molecule agonists of H2AX (AID 1224845; active = well fitted activation curve with a large enough effect in the signal ratio in the repeat runs, not every such curve was filed as active; the % refers to the signal ratio; also: potency is read from the fitted curve at half-maximal effect)
Outline: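 Wild-type CHO-K1 cells plated overnight, then exposed 3 hr at 37C to compounds at 15 concentrations (0.76% DMSO). Lysed, then HTRF anti-pH2AX(S139)-cryptate/anti-H2AX-d2 detection after 24 hr at room temperature; emissions 665 and 620 nm.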

[15] = qHTS assay to identify small molecule agonists of the hypoxia (HIF-1) signaling pathway (AID 1224846; active = well fitted activation curve with a large enough effect in the signal ratio in the repeat runs, not every such curve was filed as active; the % refers to the signal ratio)
Outline: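 Agonist mode reporter screen. ME-180 cells stably expressing bla under HRE control received test compounds in DMSO for 17 hrs (37C, 5% CO2), and beta-lactamase activity was then detected with the CCF4-AM FRET substrate.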

[16] = qHTS assay to identify small molecule antagonists of the estrogen related receptor signaling pathway with the pleiotropic PPARgamma coactivator (PGC) from Tox21 10K library (AID 1224841; call rule not given here)
Outline: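 Cells stably carrying the PGC/ERR reporter, seeded at 2,000 per well, received pin-transferred compounds 6 h post-plating. Exposure lasted 18 h at 37 C. Signal: One-Glo luminescence.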

[17] = qHTS assay to identify small molecule agonists of the estrogen related receptor signaling pathway with the pleiotropic PPARgamma coactivator (PGC) from Tox21 10K library (AID 1224842); also: nearly all actives have a fitted effect of over 15% in size
Outline: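 PGC/ERR reporter cells (NTP line) were seeded 2,000 per well, rested 6 h at 37 C/5% CO2, then pin-dosed with compounds in DMSO for 18 h at 37 C; luciferase read by One-Glo luminescence after 30 min at room temperature.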

[18] = qHTS assay to identify small molecule antagonists of the estrogen related receptor (ERR) signaling pathway from Tox21 library (AID 1224848); also: nearly all actives have a fitted effect of over 50% in size
Outline: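 Tox21 10K compounds in DMSO tested for ERR pathway antagonism in NTP's ERR cell line; 18 h, 37 C exposure; ONE-Glo luminescence.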

[19] = qHTS assay to identify small molecule agonists of the estrogen related receptor (ERR) signaling pathway from Tox21 library (AID 1224849; calls by dose curve; also: nearly all actives have a fitted effect of over 15% in size)
Outline: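 Quantitative HTS in agonist format: NTP ERR cell line, compounds transferred in DMSO after 6 h plating, 18 h incubation at 37 C, ONE-Glo luminescence endpoint.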

[20] = qHTS assay to identify small molecule antagonists of the estrogen related receptor signaling pathway with the pleiotropic PPARgamma coactivator (PGC) from Tox21 10K library - cell viability counter screen (AID 1224840; active = well fitted cell-killing curve with a large enough effect in the repeat runs, not every such curve was filed as active; also: nearly all actives have a fitted effect of over 40% in size)
Outline: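 Cell viability is measured by CellTiter-Fluor fluorescence in PGC/ERR cells that receive compounds after a 6-hour attachment period and are then incubated 17.5 hours at 37 C.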

Measured: Potency

CC(C)=CCC/C(C)=C/C#N
not listed: [14] | [15] | [16] | [17] | [18] | [19] | [20]
inactive: all other assays above

CNC(=O)Nc1ccc(Cl)c(Cl)c1
active: [2] 56.4 µM
not listed: [6] | [16] | [17] | [18] | [19] | [20]
inactive: all other assays above

C=C(C)C(=O)OCC(O)CO (stereo not given)
not listed: [20]
inactive: all other assays above

CCOC(=O)c1cnc2c(cnn2CC)c1NN=C(C)C
not listed: [7] | [15] | [16] | [17] | [18] | [19]
inactive: all other assays above

C[C@@H]1CCC[C@H](C)N1
not listed: [12] | [15] | [20]
inactive: all other assays above

CC(=O)C1CCCCC1=O (stereo not given)
not listed: [16] | [17] | [18] | [19] | [20]
inactive: all other assays above

CC[C@H]1OC(=O)[C@H](C)[C@@H](O[C@H]2C[C@@](C)(OC)[C@@H](O)[C@H](C)O2)[C@H](C)[C@@H](O[C@@H]2O[C@H](C)C[C@H](N(C)C)[C@H]2O)[C@](C)(OC)C[C@@H](C)C(=O)[C@H](C)[C@@H](O)[C@]1(C)O
not listed: [7] | [14] | [16] | [20]
inactive: all other assays above

C[N+](C)(C)CCCCCCCCCC[N+](C)(C)C
not listed: [14] | [15] | [16] | [17] | [18] | [19] | [20]
inactive: all other assays above

CN(C)CCN(C)CCN(C)C
not listed: [16] | [17] | [18] | [19] | [20]
inactive: all other assays above

CCCCCCCCCCCCSC
not listed: [6] | [10] | [16] | [17] | [18] | [19] | [20]
inactive: all other assays above

O=[N+]([O-])c1ccc(/C=N\O)o1
not listed: [6] | [7] | [15] | [16] | [17] | [18] | [19]
inactive: all other assays above

CCCCCC(C)N (stereo not given)
not listed: [6] | [14] | [16] | [17] | [18] | [19]
inactive: all other assays above

Nc1ccn([C@@H]2O[C@H](CO)[C@@H](O)[C@@H]2O)c(=O)n1
active: [14] 20.1 µM
not listed: [5] | [7] | [12] | [20]
inactive: all other assays above

CCOc1ccc2nc(S(N)(=O)=O)sc2c1
active: [2] 34.7 µM | [6] 7.5 µM
not listed: [14] | [16] | [17] | [18] | [19] | [20]
inactive: all other assays above

O=[N+]([O-])c1cncn1CCN1CCOCC1
not listed: [5] | [15] | [16] | [17] | [18] | [19]
inactive: all other assays above
